# Measurements reported in the supplement of paper PMC8728848.
# The full list was thinned out, with the strongest signals kept by preference.
# Tests used:
# Test in all cases: glycan array binding signal (z-score within array); higher = stronger binding
# Details in all cases: glycan notation: IUPAC condensed, linker removed
# [1] = target: Fuc(a1-3)[Gal(b1-4)]GlcNAc(b1-2)Man(a1-3)[Fuc(a1-3)[Gal(b1-4)]GlcNAc(b1-2)Man(a1-6)]Man(b1-4)GlcNAc(b1-4)GlcNAc
# Method in brief: (§1)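 Arrays were curated from the Consortium for Functional Glycomics database, 3228 in total, and kept only where the protein sequence was available. Binding is expressed as a within-array Z-score. This score was averaged across arrays of the same protein sequence at different concentrations or buffers and across linkers, and negative values can be read as non-binding.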
# [2] = target: Fuc(a1-3)[Gal(b1-4)]GlcNAc(b1-3)Gal(b1-3)[Fuc(a1-4)]GlcNAc
# Method in brief: as §1
# [3] = target: Fuc(a1-3)[Gal3S(b1-4)]Glc
# Method in brief: as §1
# [4] = target: Fuc(a1-3)[GalNAc(b1-4)]GlcNAc
# Method in brief: as §1
# [5] = target: Gal(a1-3)Gal(b1-3)GlcNAc(b1-6)GalNAc
# Method in brief: as §1
# [6] = target: Gal(a1-3)Gal(b1-4)GlcNAc
# Method in brief: as §1
# [7] = target: Gal(a1-3)Gal(b1-4)GlcNAc(b1-3)GalNAc
# Method in brief: as §1
# [8] = target: Gal(a1-3)Gal(b1-4)[Fuc(a1-3)]GlcNAc
# Method in brief: as §1
# [9] = target: Gal(b1-3)GlcNAc(b1-3)Gal(b1-3)GlcNAc
# Method in brief: as §1
# [10] = target: Gal(b1-3)GlcNAc(b1-3)Gal(b1-4)GlcNAc
# Method in brief: as §1
# [11] = target: Gal(b1-3)GlcNAc(b1-3)Gal(b1-4)[Fuc(a1-3)]GlcNAc
# Method in brief: as §1
# [12] = target: Gal(b1-4)Glc6S
# Method in brief: as §1
# [13] = target: Gal(b1-4)GlcNAc(a1-6)Gal(b1-4)GlcNAc
# Method in brief: as §1
# [14] = target: Gal(b1-4)GlcNAc(b1-2)Man(a1-3)Man(b1-4)GlcNAc(b1-4)GlcNAc
# Method in brief: as §1
# [15] = target: Gal(b1-4)GlcNAc(b1-2)Man(a1-3)[GlcNAc(b1-4)][Gal(b1-4)GlcNAc(b1-2)Man(a1-6)]Man(b1-4)GlcNAc(b1-4)GlcNAc
# Method in brief: as §1
# [16] = target: Gal(b1-4)GlcNAc(b1-2)Man(a1-6)[GlcNAc(b1-2)Man(a1-3)]Man(b1-4)GlcNAc(b1-4)GlcNAc
# Method in brief: as §1
# [17] = target: Gal(b1-4)GlcNAc(b1-3)Gal(b1-4)GlcNAc(b1-3)Gal(b1-4)GlcNAc(b1-2)Man(a1-3)[Gal(b1-4)GlcNAc(b1-3)Gal(b1-4)GlcNAc(b1-3)Gal(b1-4)GlcNAc(b1-2)Man(a1-6)]Man(b1-4)GlcNAc(b1-4)GlcNAc
# Method in brief: as §1
# [18] = target: Gal(b1-4)GlcNAc(b1-3)Gal(b1-4)GlcNAc(b1-3)Gal(b1-4)GlcNAc(b1-2)Man(a1-3)[Gal(b1-4)GlcNAc(b1-3)Gal(b1-4)GlcNAc(b1-3)Gal(b1-4)GlcNAc(b1-2)Man(a1-6)]Man(b1-4)GlcNAc(b1-4)[Fuc(a1-6)]GlcNAc
# Method in brief: as §1
# [19] = target: Gal(b1-4)GlcNAc(b1-3)Gal(b1-4)GlcNAc(b1-3)Gal(b1-4)GlcNAc(b1-2)[Gal(b1-4)GlcNAc(b1-3)Gal(b1-4)GlcNAc(b1-3)Gal(b1-4)GlcNAc(b1-6)]Man(a1-6)[Gal(b1-4)GlcNAc(b1-3)Gal(b1-4)GlcNAc(b1-3)Gal(b1-4)GlcNAc(b1-2)Man(a1-3)]Man(b1-4)GlcNAc(b1-4)[Fuc(a1-6)]GlcNAc
# Method in brief: as §1
# [20] = target: Gal(b1-4)GlcNAc(b1-3)Gal(b1-4)GlcNAc(b1-3)Gal(b1-4)GlcNAc(b1-3)Gal(b1-4)GlcNAc(b1-2)Man(a1-3)[Gal(b1-4)GlcNAc(b1-3)Gal(b1-4)GlcNAc(b1-3)Gal(b1-4)GlcNAc(b1-3)Gal(b1-4)GlcNAc(b1-2)Man(a1-6)]Man(b1-4)GlcNAc(b1-4)[Fuc(a1-6)]GlcNAc
# Method in brief: as §1
# [21] = target: Gal(b1-4)GlcNAc(b1-3)Gal(b1-4)GlcNAc(b1-3)Gal(b1-4)GlcNAc(b1-3)Gal(b1-4)GlcNAc(b1-3)Gal(b1-4)GlcNAc(b1-2)Man(a1-3)[Gal(b1-4)GlcNAc(b1-3)Gal(b1-4)GlcNAc(b1-3)Gal(b1-4)GlcNAc(b1-3)Gal(b1-4)GlcNAc(b1-3)Gal(b1-4)GlcNAc(b1-2)Man(a1-6)]Man(b1-4)GlcNAc(b1-4)GlcNAc
# Method in brief: as §1
# [22] = target: Gal(b1-4)GlcNAc(b1-3)Gal(b1-4)GlcNAc(b1-3)Gal(b1-4)GlcNAc(b1-3)Gal(b1-4)GlcNAc(b1-3)Gal(b1-4)GlcNAc(b1-2)[Gal(b1-4)GlcNAc(b1-3)Gal(b1-4)GlcNAc(b1-3)Gal(b1-4)GlcNAc(b1-3)Gal(b1-4)GlcNAc(b1-3)Gal(b1-4)GlcNAc(b1-6)]Man(a1-6)[Gal(b1-4)GlcNAc(b1-3)Gal(b1-4)GlcNAc(b1-3)Gal(b1-4)GlcNAc(b1-3)Gal(b1-4)GlcNAc(b1-3)Gal(b1-4)GlcNAc(b1-2)Man(a1-3)]Man(b1-4)GlcNAc(b1-4)[Fuc(a1-6)]GlcNAc
# Method in brief: as §1
# [23] = target: Gal(b1-4)GlcNAc(b1-3)[Gal(b1-4)GlcNAc(b1-6)]Gal(b1-4)GlcNAc
# Method in brief: as §1
# [24] = target: Gal(b1-4)GlcNAc(b1-3)[GlcNAc(b1-6)]Gal(b1-4)GlcNAc
# Method in brief: as §1
# [25] = target: Gal6S(b1-3)GlcNAc6S
# Method in brief: as §1
# [26] = target: Gal6S(b1-4)Glc
# Method in brief: as §1
# [27] = target: GalNAc(b1-4)GlcNAc(b1-3)GalNAc(b1-4)GlcNAc
# Method in brief: as §1
# [28] = target: GalNAc(b1-4)GlcNAc6S
# Method in brief: as §1
# [29] = target: GlcNAc(a1-4)Gal(b1-4)GlcNAc(b1-3)Gal(b1-4)GlcNAc
# Method in brief: as §1
# [30] = target: GlcNAc(b1-2)Man(a1-3)[GlcNAc(b1-4)][GlcNAc(b1-2)Man(a1-6)]Man(b1-4)GlcNAc(b1-4)[Fuc(a1-6)]GlcNAc
# Method in brief: as §1
# [31] = target: GlcNAc(b1-3)Gal(b1-4)Glc
# Method in brief: as §1
# [32] = target: GlcNAc(b1-3)Gal(b1-4)GlcNAc(b1-3)Gal(b1-4)GlcNAc(b1-3)Gal(b1-4)GlcNAc(b1-2)Man(a1-3)[GlcNAc(b1-3)Gal(b1-4)GlcNAc(b1-3)Gal(b1-4)GlcNAc(b1-3)Gal(b1-4)GlcNAc(b1-2)Man(a1-6)]Man(b1-4)GlcNAc(b1-4)[Fuc(a1-6)]GlcNAc
# Method in brief: as §1
# [33] = target: GlcNAc(b1-6)Gal(b1-4)GlcNAc
# Method in brief: as §1
# [34] = target: Kdn(a2-3)Gal(b1-4)GlcNAc
# Method in brief: as §1
# [35] = target: Neu5Ac(a2-3)Gal(b1-3)GlcNAc
# Method in brief: as §1
# [36] = target: Neu5Ac(a2-3)Gal(b1-3)GlcNAc(b1-3)Gal(b1-4)GlcNAc
# Method in brief: as §1
# [37] = target: Neu5Ac(a2-3)Gal(b1-3)[Fuc(a1-4)]GlcNAc
# Method in brief: as §1
# [38] = target: Neu5Ac(a2-3)Gal(b1-4)GlcNAc(b1-2)Man
# Method in brief: as §1
# [39] = target: Neu5Ac(a2-3)Gal(b1-4)GlcNAc(b1-3)Gal(b1-4)GlcNAc(b1-3)Gal(b1-4)GlcNAc(b1-2)Man(a1-3)[Neu5Ac(a2-3)Gal(b1-4)GlcNAc(b1-3)Gal(b1-4)GlcNAc(b1-3)Gal(b1-4)GlcNAc(b1-2)Man(a1-6)]GalNAc
# Method in brief: as §1
# [40] = target: Neu5Ac(a2-3)Gal(b1-4)[Fuc(a1-3)]GlcNAc(b1-6)[Gal(b1-3)]GalNAc
# Method in brief: as §1
# [41] = target: Neu5Ac(a2-3)Gal(b1-4)[Fuc(a1-3)]GlcNAc6S
# Method in brief: as §1
# [42] = target: Neu5Ac(a2-6)Gal(b1-3)GlcNAc(b1-3)[Gal(b1-4)GlcNAc(b1-6)]Gal(b1-4)Glc
# Method in brief: as §1
# [43] = target: Neu5Ac(a2-6)Gal(b1-4)GlcNAc(b1-2)Man(a1-3)[Neu5Ac(a2-6)Gal(b1-4)GlcNAc(b1-2)Man(a1-6)]Man(b1-4)GlcNAc(b1-4)GlcNAc
# Method in brief: as §1
# [44] = target: Neu5Ac(a2-8)Neu5Ac(a2-3)[GalNAc(b1-4)]Gal(b1-4)Glc
# Method in brief: as §1
# [45] = target: Neu5Ac(a2-8)Neu5Ac(a2-8)Neu5Ac
# Method in brief: as §1
binder,measurement,setting,value
"CC1G-10077 (Coprinopsis cinerea), A8NDT7 (protein) MALNEGVYWIRNSRFTNKVLDLDAANVAKGTSILDFNEHGTFNENHNQLWIVERFQSRDTYLIRSVHSNLVLDLSQGLSANGTPILCWTQHGGTNQQWRIEWVKDDNKTPLYRIVSVATGTAISHNEDDSSAYTVAWSVDDGPKQLWSFDPFVTPLLYRLRVKSTSRVLDLAAASADNGTLALAWEQHTAITKRNQLWWLPYRSGAEEYTIQCLETSTVADLSGGNSGNGTPIYGWQSHGGRNQQWKFEPTSDSGDYYHIKNVEGGSVMDAYMNDSQKRVGGWSNNGGDNQKWLLDPLPSPGPGWVLIQNGGTGKFLCSTPSGDIGTADGPETVYDYSVQWRFIQREYTGVYHVVNRATGAYLRQIGTSMPSIGLAEENDDELKDWWMLETYDNSEIGLASIISRWTGNVLDHYGGVSVQALDNNTENSYRSWAIIPARDWLTSFSLVNGQGGLCLAAQYAREETRLSTTANVNDFHAQWVFRKPSGSSGYTIQNKYNNHYVGGTSARWELVVCCNKYFGIRNTSTQKYLAIEDGQVTFQDQDMTDRKQCWELCSGRATDTSGNDYDLIYMDDDLLEVMIPWVGDKQGDLKHYIEKRATKKPPKDKGGWQLPAAGLIKKPKFNDIRQLLQELIEQWEWDVVNEEREQIQTLVSIDEAEARRLLGRRPHPDIVAAYQRSRSSTLFRIDRQGYFNIAGDRYVNIQGQYGDDSYFHIALPVGVRFGREQIRRFLRDSLDRSTSVTITPTTCKPPSGGPDYNRDPDSDGDNSWIKWTIAVVGTSAIKHSEL",glycan array binding signal (z-score),[1],-0.467
same,glycan array binding signal (z-score),[2],-0.51
same,glycan array binding signal (z-score),[3],-0.424
same,glycan array binding signal (z-score),[4],-0.4
same,glycan array binding signal (z-score),[5],1.19
same,glycan array binding signal (z-score),[6],0.177
same,glycan array binding signal (z-score),[7],-0.3
same,glycan array binding signal (z-score),[8],0.744
same,glycan array binding signal (z-score),[9],0.08
same,glycan array binding signal (z-score),[10],0.142
same,glycan array binding signal (z-score),[11],0.199
same,glycan array binding signal (z-score),[12],-0.024
same,glycan array binding signal (z-score),[13],3.26
same,glycan array binding signal (z-score),[14],1.15
same,glycan array binding signal (z-score),[15],0.424
same,glycan array binding signal (z-score),[16],3.12
same,glycan array binding signal (z-score),[17],2.19
same,glycan array binding signal (z-score),[18],3.5
same,glycan array binding signal (z-score),[19],3.22
same,glycan array binding signal (z-score),[20],3.19
same,glycan array binding signal (z-score),[21],3.72
same,glycan array binding signal (z-score),[22],3.25
same,glycan array binding signal (z-score),[23],1.18
same,glycan array binding signal (z-score),[24],3.85
same,glycan array binding signal (z-score),[25],-0.314
same,glycan array binding signal (z-score),[26],0.062
same,glycan array binding signal (z-score),[27],4.2
same,glycan array binding signal (z-score),[28],4.35
same,glycan array binding signal (z-score),[29],-0.431
same,glycan array binding signal (z-score),[30],-0.482
same,glycan array binding signal (z-score),[31],-0.371
same,glycan array binding signal (z-score),[32],-0.141
same,glycan array binding signal (z-score),[33],3.18
same,glycan array binding signal (z-score),[34],-0.466
same,glycan array binding signal (z-score),[35],-0.452
same,glycan array binding signal (z-score),[36],-0.476
same,glycan array binding signal (z-score),[37],-0.473
same,glycan array binding signal (z-score),[38],-0.331
same,glycan array binding signal (z-score),[39],-0.417
same,glycan array binding signal (z-score),[40],-0.37
same,glycan array binding signal (z-score),[41],-0.468
same,glycan array binding signal (z-score),[42],0.306
same,glycan array binding signal (z-score),[43],-0.326
same,glycan array binding signal (z-score),[44],-0.233
same,glycan array binding signal (z-score),[45],-0.448
